Screens deposited in PubChem BioAssay by National Center for Advancing Translational Sciences (NCATS).
Only some compounds are listed: those with a hit (about 21% of all), similar ones and a draw of the others.
IL-1B inflam inh – qHTS for Inhibitors of Inflammasome Signaling: IL-1-beta AlphaLISA Primary Screen. THP-1 LPS/ATP IL-1B secretion, AlphaLISA, 16 h; active compounds read low. activity change, % at 57.5 µM. 360,000 compounds, 4.7% hits; in the data active = activity change below about -50%; inconclusive = mostly about -30% to -49%; note: % is set by controls: 0 for no effect and ±100 for the full control effect
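Secreted IL-1B measured by AlphaLISA bead assay after 16 h compound exposure of THP-1 cells; compounds (final up to 57.5 uM) added 1 h before LPS (250 ng/mL) and ATP (1.25 mM) stimulation; lower signal means less secretion.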
DRD3 antagonist – qHTS of D3 Dopamine Receptor Antagonist: qHTS. D(3) dopamine receptor (Homo sapiens), P35462. 360,000 compounds, 2.5% hits. AID 652054, 2013. D3R cells, DiscoveRx beta-arrestin luminescence, antagonist mode; active compounds read low. max response, negative = inhibition, %; in the data active = max response below about -50%; inconclusive = no clear call, values can overlap the other calls; note: % is set by controls: 0 for no effect and ±100 for the full control effect
Target sequence (P35462 whole entry, looked up): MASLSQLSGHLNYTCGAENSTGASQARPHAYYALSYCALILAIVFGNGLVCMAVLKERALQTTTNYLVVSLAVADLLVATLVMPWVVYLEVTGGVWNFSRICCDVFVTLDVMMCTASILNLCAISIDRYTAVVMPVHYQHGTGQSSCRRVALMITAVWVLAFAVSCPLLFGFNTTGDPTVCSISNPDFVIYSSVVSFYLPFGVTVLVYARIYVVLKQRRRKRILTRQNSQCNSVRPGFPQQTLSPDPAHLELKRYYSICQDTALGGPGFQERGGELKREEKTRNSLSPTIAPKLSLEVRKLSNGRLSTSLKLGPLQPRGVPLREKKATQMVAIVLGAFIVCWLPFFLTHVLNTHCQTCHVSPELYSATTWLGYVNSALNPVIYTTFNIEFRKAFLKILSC
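Cells plated overnight at 1500 cells/well, then exposed to library compounds with dopamine controls for 90 minutes at 37 degrees C. DiscoveRx reagent added for 30–60 minutes at room temperature; luminescence read, quantitative HTS format.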
DT40 TDP1 no CPT – qHTS for Inhibitors of human tyrosyl-DNA phosphodiesterase 1 (TDP1): qHTS in cells in absence of CPT. Potency, µM (doses to about 46.2 µM), without a hit: top-dose activity change, negative = growth inhibition, hits mostly inhibitors. DT40 Tdp1-/- hTDP1 cells, no CPT, ATP luminescence, 48 h. 420,000 compounds, 15% hits; note: potency is the fitted concentration of half-maximal effect; % is set by controls: 0 for no effect and ±100 for the full control effect; nearly all actives have a fitted effect of over 55% in size
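Stably hTDP1-transfected Tdp1-null chicken DT40 cells were treated with library compounds minus camptothecin and grown for at least 48 hr at 37 °C, after which cellular ATP was quantified by luminescence.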
ClpP mod – qHTS Assay for Activators of ClpP. Potency, µM (titrated, usually from 57.5 µM), inactives show at the highest dose activity change, negative = active. 340,000 compounds, 1.9% hits. purified B. subtilis ClpP, FRET peptide cleavage, 20 min; active = well fitted falling curve with a large enough effect; inconclusive = small, poorly fitted or top-dose-only effect; inactive = no such curve, though single readings can be large or run the other way; note: potency is the fitted concentration of half-maximal effect; the source files actives as falling curves though it sought activators and does not explain the sign; nearly all actives have a fitted effect of over 65% in size
Target sequence (P80244 whole entry, looked up): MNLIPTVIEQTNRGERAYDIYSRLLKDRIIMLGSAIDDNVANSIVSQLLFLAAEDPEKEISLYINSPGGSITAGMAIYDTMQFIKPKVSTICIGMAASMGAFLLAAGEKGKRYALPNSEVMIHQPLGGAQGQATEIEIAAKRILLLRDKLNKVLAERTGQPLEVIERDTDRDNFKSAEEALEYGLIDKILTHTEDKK
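FRET quenching reversal measured ClpP activation: 10 microg/mL B. subtilis ClpP at pH 8 with the FRET-FV decapeptide, read at 430 nm after 320 nm excitation. The 20-min minus 0-min signal was scaled between DMSO/no-enzyme wells and ADEP (5.8 microM final).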
TDP1 cell CPT – qHTS for Inhibitors of human tyrosyl-DNA phosphodiesterase 1 (TDP1): qHTS in cells in presence of CPT. 420,000 compounds, 12% hits. chicken DT40 Tdp1-/-;hTDP1 cells + 20 nM CPT, ATP luminescence, 48 h. AID 686979, 2013. Potency, µM (series often up to 46.2 µM), without a hit: top-dose activity change, negative = growth inhibition, hits mostly inhibitors; note: potency is the fitted concentration of half-maximal effect; % is set by controls: 0 for no effect and ±100 for the full control effect; nearly all actives have a fitted effect of over 55% in size
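Cell growth measured by CellTiter-Glo luminescence after a minimum 48 h, 37 C compound exposure with 20 nM CPT in Tdp1-knockout DT40 cells stably expressing hTDP1, seeded 400/well; qHTS titration format.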
D3 ag – qHTS of D3 Dopamine Receptor Agonist: qHTS; AID 652048, 2013; D3R DiscoveRx beta-arrestin cells, luminescence, 90 min; max activation, %; 410,000 compounds, 0.58% hits; D(3) dopamine receptor (Homo sapiens), P35462; in the data active = max activation above about 30%; note: 0% is about no effect
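Cells at 1500/well, incubated overnight, then treated with pinned compounds (dopamine as control) for 90 min at 37 degrees C. DiscoveRx reagent added for 30 - 60 minutes at room temperature; luminescence read.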
Numbers without * were called inactive; ? = inconclusive; . = no result given; [ ] = another dose, or the depositor's remark. Unless noted, calls come from the whole dose curve; as a rule, active = well fitted inhibition curve with a large enough effect; inconclusive = small, poorly fitted or top-dose-only effect; inactive = flat fitted curve, though single readings scatter.

SMILES | IL-1B inflam inh | DRD3 antagonist | DT40 TDP1 no CPT | ClpP mod | TDP1 cell CPT | D3 ag
COc1ccc(S(=O)(=O)Nc2ccc3c(c2)C(=O)N([C@H](C)CO)C[C@H](C)[C@@H](CN(C)C(=O)Nc2ccc4c(c2)OCO4)O3)cc1 | -18 | 0 | 21% | 0% | -2% | 7
CCN1C(=O)c2cccc3c(S(=O)(=O)N(C(=O)c4cccnc4)c4ccc(OC)cc4)ccc1c23 | 39 | 4 | 12µM* | 35µM* | ? | 0
O=[N+]([O-])c1cccc(-c2ccc(SCc3ccccn3)nn2)c1 | ? | 8 | 26µM* | . | ? | 2
Cc1ccc(NC(=S)NCCc2c[nH]c3ccccc23)cc1 | -19 | 20 | 23µM* | 0% | ? | 2
CC(=O)Nc1ccc(-c2ccnc3c2CC(C)(C(=O)NCc2ccncc2)O3)cc1 (centres undefined) | -1 | 11 | 1% | 5% | 6% | -2
Cc1cc(OCc2cc(C(=O)NC(C)c3c(C)nn(C)c3C)no2)cc(C)c1Cl (centres undefined) | -29 | -2 | ? | -1% | ? | 0
Oc1ccc(Nc2nc3ccccc3n3cnnc23)cc1 | . | . | ? | 1% | ? | 5
O=C1Nc2ccccc2-n2nnnc2C1N1CCN(c2ccc(C(F)(F)F)cn2)CC1 (centres undefined) | 21 | 7 | 21µM* | -3% | 16µM* | 7
Cc1sc2ncnc(N3CCN(Cc4ccccc4)CC3)c2c1-c1ccc(F)cc1 | -55* | 4 | ? | 0% | ? | 15
NC(c1ccc(F)c(F)c1)c1nc(-c2cncnc2)cs1 (centres undefined) | -25 | 0 | ? | 3% | -18% | 1
COc1ccc(O)c(C2=Nc3ccccc3N=C(c3ccccc3)C2)c1 | 17 | -17 | 18µM* | -1% | 23µM* | -1
Cn1cncc1C#Cc1c(C=O)[nH]c2ccccc12 | 16 | -10 | 10µM* | -1% | 5.8µM* | 4
CC(=O)c1ccc2noc(-c3cccc(C)c3)c2c1 | -18 | 0 | -1% | . | -4% | 11
COc1ccc(NS(=O)(=O)c2cccc(C(=O)NNC(=O)CN3C(=O)NC(C)(C)C3=O)c2)cc1 | 12 | 5 | 6% | -29% | -8% | 1
CC(=O)OCc1cnc(C)c2oc(=O)c(C(=O)Nc3cccc(F)c3)cc12 | . | . | . | -2% | . | 1
CCOC(=O)C(C)n1cnc2c(nnn2-c2ccc(C)cc2)c1=O (centres undefined) | 0 | 13 | -16% | 1% | -7% | 0
Oc1c(C(c2ccccc2Cl)N2CCC(O)CC2)sc2nc(-c3ccco3)nn12 (centres undefined) | . | . | ? | -2% | 2% | -12
CCOC(=O)c1cc2c(C)[nH]c(C)c2cc(C(=O)OCC)c1=O | -16 | 3 | 7.3µM* | . | ? | 6
CS(=O)(=O)c1ccc(-c2cccc(NC(=O)c3ccco3)c2)nn1 | -8 | 18 | 18µM* | 3% | ? | 2
CCOC(=O)c1csc(NC(=O)C2=COCCO2)n1 | 0 | 11 | 16% | 1% | 0% | 12
CC(=O)Nc1ccc(OCC(O)Cn2c(C(C)C)nc3ccccc32)cc1 (centres undefined) | 0 | 4 | 1% | 0% | 9% | 2
CS(=O)(=O)N1CCCCC1CCN1CCCCC1 (centres undefined) | -11 | -9 | -3% | 28µM* | 3% | -3
Nc1c2c(nc3sc4c(c13)CCCC4)CCCCCC2 | 32 | -2 | 13µM* | 1% | ? | -3
CCn1c(SCC(=O)N2CCCC2)nnc1-c1ccc(S(=O)(=O)N2CCCCCC2)cc1 | -5 | 14 | ? | -4% | ? | -2
COCCNC(=O)c1cccc(OC2CCN(Cc3ccc(C(C)C)cc3)CC2)c1 | -69* | ? | ? | . | ? | -16
SMILES | IL-1B inflam inh | DRD3 antagonist | DT40 TDP1 no CPT | ClpP mod | TDP1 cell CPT | D3 ag
COc1ccc(-c2ccc(SCc3ccccn3)nn2)cc1OC | -56* | 31 | ? | 1% | 13µM* | -2
CCOC(=O)/C(=C\c1ccc([N+](=O)[O-])o1)NC(=O)c1ccccc1 | -8 | 14 | 18µM* | 1% | 23µM* | 1
COc1ccc(NC(=O)c2c([N+](=O)[O-])c(C(C)(C)C)nn2C)cc1 | -54* | -7 | ? | . | ? | 1
COc1ccc(-c2cc(C(F)F)n3ncc(C(=O)Nc4cc(C)on4)c3n2)cc1 | 0 | -1 | -25% | . | 22% | -5
CCOC(=O)Cc1csc(NC(=O)c2c(C)noc2C)n1 | 65 | 0 | 0% | -3% | 0% | -3
CC(C(=O)NCCc1ccccc1)N1c2cccc3cccc(c23)S1(=O)=O (centres undefined) | -29 | 1 | -22% | -12% | ? | 0
CC(=O)Cc1nsc(NC(=O)c2ccc(COc3ccccc3C)o2)n1 | -8 | -9 | 12% | 0% | -2% | 2
O=C(CNc1cc(S(=O)(=O)N2CCOCC2)ccc1NCC1CCCO1)Nc1ccc(C(F)(F)F)cc1 (centres undefined) | -62* | -4 | ? | . | ? | -13
CCCCNCc1cc2ccccc2o1 | -21 | -51* | 27% | 1% | -13% | -12
CCc1nnc(NC(=O)CCC(=O)N2CCN(c3ccccn3)CC2)s1 | 0 | -4 | ? | 18µM* | 5% | 3
CCCCNC(=O)C1(C)CCCCN1CC(=O)c1ccc(OC)cc1 (centres undefined) | -10 | 16 | 26µM* | -11% | 16µM* | 2
Cc1ccc(C(=O)OCc2cc(=O)n3nc(-c4cccs4)sc3n2)cc1 | . | . | -22% | -10% | -10% | 3
CCOc1c(Cl)cc(Cl)cc1CNCCSc1nnnn1C | . | . | ? | -2% | ? | 1
